Only some compounds are listed: those with a hit (about 4.3% of all), similar ones and a draw of the others.
BoNT-F LC inh: BoNT/F light chain protease inhibitors, primary screen, biochemical, flow cytometry, MLPCN library; Multiplex microsphere protease cleavage assay; inhibition, % at 10 µM; actives 0.22% (n = 360,000); in the data active = inhibition above about 35%, passing the limit was not always enough; inconclusive = no clear call, values can overlap the other calls; also: plate controls were buffer without enzyme for full effect and enzyme alone for no effect
MazEF act: activators of E. coli MazEF toxin-antitoxin RNase, primary screen, biochemical, fluorescence, uHTS. AID 504720, 2011. activation, % at 20 µM. actives 0.32% (n = 350,000). FAM/BHQ RNA-DNA oligo cleavage fluorescence, 5 h; in the data active = activation above about 50%
PfHsp40 rescue: rescue of yeast from PfHsp40 toxicity, primary screen, S. cerevisiae, ATP luminescence | S. cerevisiae expressing PfHsp40, growth rescue | growth rescue, % at 12.5 µM | actives 0.68% (n = 340,000) | AID 504582, 2011; in the data active = growth rescue above about 28%, passing the limit was not always enough; inconclusive = no clear call, values can overlap the other calls;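 also: yeast W303a lacking pdr1 and pdr3 grown in galactose medium; growth measured after three days at 30 °C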
BoNT-A LC inh2: BoNT/A light chain protease inhibitors, primary screen, biochemical, flow cytometry, MLPCN library. multiplex microsphere protease substrate cleavage. inhibition, % at 10 µM. actives 0.17% (n = 360,000). AID 588499, 2011; also: plate controls were buffer without enzyme for full effect and enzyme alone for no effect
Anthrax LF inh2: Bacillus anthracis LF protease inhibitors, primary screen, biochemical, multiplex microsphere, MLPCN library | actives 0.12% (n = 360,000) | AID 588501, 2011 | inhibition, % at 10 µM | multiplex microsphere protease cleavage assay | Lethal factor (Bacillus anthracis), P15917; also: plate controls were buffer without enzyme for full effect and enzyme alone for no effect
Target sequence (P15917 whole entry, looked up): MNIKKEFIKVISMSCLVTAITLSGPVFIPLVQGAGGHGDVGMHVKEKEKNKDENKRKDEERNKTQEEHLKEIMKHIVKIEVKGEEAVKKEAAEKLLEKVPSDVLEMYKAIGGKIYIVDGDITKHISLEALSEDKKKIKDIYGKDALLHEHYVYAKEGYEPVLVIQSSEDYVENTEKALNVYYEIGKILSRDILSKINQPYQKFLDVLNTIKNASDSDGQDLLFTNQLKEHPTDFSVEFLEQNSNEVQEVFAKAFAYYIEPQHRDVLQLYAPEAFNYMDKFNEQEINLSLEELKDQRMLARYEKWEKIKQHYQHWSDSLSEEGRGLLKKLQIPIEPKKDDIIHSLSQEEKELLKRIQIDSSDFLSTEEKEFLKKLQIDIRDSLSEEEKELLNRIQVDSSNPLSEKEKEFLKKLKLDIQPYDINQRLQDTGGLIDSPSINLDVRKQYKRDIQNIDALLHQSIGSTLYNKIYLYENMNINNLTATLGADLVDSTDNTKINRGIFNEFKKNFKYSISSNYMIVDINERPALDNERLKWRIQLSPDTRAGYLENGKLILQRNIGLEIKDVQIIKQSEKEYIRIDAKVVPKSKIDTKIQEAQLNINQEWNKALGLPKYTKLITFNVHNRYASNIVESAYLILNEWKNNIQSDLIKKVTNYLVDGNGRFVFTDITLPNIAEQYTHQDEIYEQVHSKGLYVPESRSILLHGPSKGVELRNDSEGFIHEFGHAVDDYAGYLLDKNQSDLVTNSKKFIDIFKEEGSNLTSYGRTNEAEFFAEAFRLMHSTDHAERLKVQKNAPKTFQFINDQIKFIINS
Bead autofluor: compound fluorescence in toxin protease inhibitor counterscreen. compound autofluorescence counterscreen, microsphere flow cytometry; active compounds read high. fluorescence intensity (no concentration beside the values). actives 3.1% (n = 360,000); in the data active = fluorescence intensity above about 16000; inconclusive = no clear call, values can overlap the other calls
Numbers without * were called inactive. Rule as the data show it, unless noted: active = inhibition above about 30%; inconclusive = no clear call, values can overlap the other calls; inactive = below that.

How did Cc1c(N2C(=O)CS/C2=N\N=C\c2ccccc2O)c(=O)n(-c2ccccc2)n1C do in these assays?
BoNT-F LC inh: -2.9; MazEF act: -2.8; PfHsp40 rescue: -0.2; BoNT-A LC inh2: inconclusive; Anthrax LF inh2: -3.3; Bead autofluor: 16255*

How did COCCn1c(=O)[nH]c(=O)c2c1nc(-c1ccc(-c3ccc(Cl)cc3[N+](=O)[O-])o1)n2Cc1ccccc1 do in these assays?
BoNT-F LC inh: -12.4; MazEF act: 6.2; PfHsp40 rescue: -1.4; BoNT-A LC inh2: -0.3; Anthrax LF inh2: -1.3; Bead autofluor: 2454

What do the screens show for `O=C(c1ccc(F)cc1)N1CCC(N2CCOCC2)CC1`?
BoNT-F LC inh: -12.5; MazEF act: 1.9; PfHsp40 rescue: -0.2; BoNT-A LC inh2: -0.6; Anthrax LF inh2: -1.8; Bead autofluor: 4684

What do the screens show for `CCOC(=O)c1ccc(NC(=O)C23CCC(C)(C(=O)O2)C3(C)C)cc1` (stereo unspecified)?
BoNT-F LC inh: 0.3; MazEF act: 7.0; PfHsp40 rescue: 0.9; BoNT-A LC inh2: 0.2; Anthrax LF inh2: -2.1; Bead autofluor: 16270*

How did CCOc1ncnc2c1oc1nc(CC(C)C)c3c(c12)CC(C)(C)OC3 do in these assays?
BoNT-F LC inh: 3.1; MazEF act: 4.5; PfHsp40 rescue: 0.1; BoNT-A LC inh2: 2.1; Anthrax LF inh2: -0.3; Bead autofluor: 19881*

What do the screens show for `N#Cc1c(N)nc2c(c1-c1ccncc1)CCCCC2`?
BoNT-F LC inh: -1.2; MazEF act: -15.4; PfHsp40 rescue: 0.0; BoNT-A LC inh2: -0.3; Anthrax LF inh2: -5.7; Bead autofluor: 16184*

Results for COc1c2c(c(OC)c3ccccc13)[C@]1(OC2)O[C@H](CCO)C[C@H](O)[C@H]1O ?
BoNT-F LC inh: 1.3; BoNT-A LC inh2: -0.5; Anthrax LF inh2: -1.8; Bead autofluor: 6035

How did CCN1c2ccccc2NC2N=C(OC)C(c3ccccc3)C21 (stereo unspecified) do in these assays?
BoNT-F LC inh: -10.7; MazEF act: 5.6; PfHsp40 rescue: -1.9; BoNT-A LC inh2: inconclusive; Anthrax LF inh2: 0.5; Bead autofluor: 25940*

How did CCC(=O)Nc1nnc(S(=O)(=O)N(CC)c2ccc(Cl)cc2)s1 do in these assays?
BoNT-F LC inh: 0.3; MazEF act: 12.5; PfHsp40 rescue: -1.0; BoNT-A LC inh2: -1.7; Anthrax LF inh2: 3.3; Bead autofluor: 4343

Results for COc1cc(/C=C(\C#N)c2nc3ccc(C)cc3[nH]2)c([N+](=O)[O-])cc1OC ?
BoNT-F LC inh: 2.0; MazEF act: 13.3; PfHsp40 rescue: 0.2; BoNT-A LC inh2: 2.7; Anthrax LF inh2: -5.7; Bead autofluor: 3421

What do the screens show for `O=C(CC(Nc1ccccc1)C(=O)O)c1ccccc1` (stereo unspecified)?
BoNT-F LC inh: 42.0*; MazEF act: 12.0; PfHsp40 rescue: 0.3; BoNT-A LC inh2: 1.0; Anthrax LF inh2: 1.4; Bead autofluor: 3527

Results for O=C(CNC(=O)c1ccco1)NCC(=O)OCc1cccc(C(=O)Oc2ccccc2)c1 ?
BoNT-F LC inh: -10.0; MazEF act: -5.1; PfHsp40 rescue: -0.4; BoNT-A LC inh2: -0.7; Anthrax LF inh2: -2.7; Bead autofluor: 11097

What do the screens show for `COc1ccc2cc(C3(C)NC(=O)N(CC(=O)NCc4ccco4)C3=O)ccc2c1` (stereo unspecified)?
BoNT-F LC inh: 0.9; MazEF act: 2.9; PfHsp40 rescue: 0.2; BoNT-A LC inh2: 1.3; Anthrax LF inh2: -1.7; Bead autofluor: 21910*

Results for COc1cccc(-n2c(SCc3ccccn3)nc3c(c2=O)SCC3)c1 ?
BoNT-F LC inh: -0.8; MazEF act: 3.7; PfHsp40 rescue: 62.5*; BoNT-A LC inh2: -0.4; Anthrax LF inh2: -5.2; Bead autofluor: 3679

Results for CC1=Nc2ccccc2/C1=C\c1nc(-c2ccc(F)cc2)oc1O ?
BoNT-F LC inh: 1.2; MazEF act: active; PfHsp40 rescue: 0.8; BoNT-A LC inh2: 13.7; Anthrax LF inh2: 12.1; Bead autofluor: 8406

What do the screens show for `CCOC(=O)C1=C(C)Nc2ncnn2C1/C=C/c1ccccc1` (stereo unspecified)?
BoNT-F LC inh: 4.7; MazEF act: -2.7; PfHsp40 rescue: 0.1; BoNT-A LC inh2: 4.5; Anthrax LF inh2: -10.0; Bead autofluor: 20063*

What do the screens show for `O=C(O)Cc1ccc(-n2cccc2)cc1`?
BoNT-F LC inh: -4.8; MazEF act: 2.3; PfHsp40 rescue: -0.8; BoNT-A LC inh2: -0.8; Anthrax LF inh2: -1.5; Bead autofluor: 4573

Results for Cc1cc(SCC(=O)NCCN2C(=O)CSC2=O)nc2c(C)cccc12 ?
BoNT-F LC inh: -33.0; MazEF act: 1.0; PfHsp40 rescue: 36.9*; BoNT-A LC inh2: -1.6; Anthrax LF inh2: 1.4; Bead autofluor: 2075

Results for COc1cccc(NC(=O)Nc2ccc3c(c2)N(C)C(=O)CS3)c1 ?
BoNT-F LC inh: -2.8; MazEF act: 8.1; PfHsp40 rescue: 0.2; BoNT-A LC inh2: -1.5; Anthrax LF inh2: 7.6; Bead autofluor: 10487

Results for COc1ccc2c(c1)c1nc3ccccc3nc1n2CCCN1C(=O)c2ccccc2C1=O ?
BoNT-F LC inh: 0.8; MazEF act: 698.3*; PfHsp40 rescue: -0.5; BoNT-A LC inh2: 1.5; Anthrax LF inh2: 0.5; Bead autofluor: 2151

How did CCCSc1nnc(NC(=O)Nc2ccccc2OC)s1 do in these assays?
BoNT-F LC inh: inconclusive; MazEF act: 4.2; PfHsp40 rescue: -0.7; BoNT-A LC inh2: -4.6; Anthrax LF inh2: -12.6; Bead autofluor: 4587

Results for Cc1ccc(OC(=O)N(C)C[C@@H]2OCc3cn(nn3)CCCC(=O)N([C@@H](C)CO)C[C@H]2C)cc1 ?
BoNT-F LC inh: -3.4; MazEF act: 3.1; BoNT-A LC inh2: -0.1; Anthrax LF inh2: -6.6; Bead autofluor: 3391

How did Cc1nnc(SCC(=O)N2CC(=O)Nc3ccccc32)n1Cc1ccccc1 do in these assays?
BoNT-F LC inh: -20.2; MazEF act: 0.0; PfHsp40 rescue: 19.2; BoNT-A LC inh2: -0.5; Anthrax LF inh2: 1.1; Bead autofluor: 3667

What do the screens show for `O=C(NNC(=O)c1ccccc1Br)c1cccc(Cl)c1`?
BoNT-F LC inh: -9.6; MazEF act: -14.2; PfHsp40 rescue: -1.3; BoNT-A LC inh2: -1.4; Anthrax LF inh2: -0.8; Bead autofluor: 8252

Results for CC1CC(c2ccccc2)n2nc(NC(=O)c3ccco3)nc2N1 (stereo unspecified) ?
BoNT-F LC inh: inconclusive; MazEF act: 1.6; PfHsp40 rescue: 0.0; BoNT-A LC inh2: 1.8; Anthrax LF inh2: 0.0; Bead autofluor: 3609

How did COc1ccc(CC(=O)NNC(=O)c2ccco2)cc1OC do in these assays?
BoNT-F LC inh: -21.1; MazEF act: 0.6; PfHsp40 rescue: -0.3; BoNT-A LC inh2: -2.7; Anthrax LF inh2: 18.3; Bead autofluor: 3043

Bioassay records from PubChem BioAssay.
